Inconclusive results are not listed. Calls of active or inactive are those of the source. The call rests on the fitted dose curve; in most records, active means well fitted activation curve with a large enough effect in the signal ratio in the repeat runs, with a control signal flat (not every such curve was filed as active); inconclusive means weak or mixed curves; inactive means flat fitted curve, though single readings scatter; the % refers to the signal ratio.
Assay: qHTS assay for small molecule activators of the heat shock response signaling pathway (AID 743210)
Conditions: HeLa HSE-bla reporter, beta-lactamase ratio, 5 h; series mostly up to 62.6 µM; activation: at the top concentration
Outline: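 Compound exposure lasted 5 h at 37 C in HeLa cells carrying a heat-shock-element-driven beta-lactamase reporter. Read-out: fluorescence intensity after 2.5 h room-temperature loading with LiveBLAzer B/G FRET substrate.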
On the % scale 0 is the no-effect control and ±100 the full control effect.

Row | SMILES | activation
1 | NC1=NC(=O)C(c2ccccc2)O1 (stereo not given) | -0.48% (inactive)
2 | C[C@]12CC[C@H]3[C@@H](CCC4=CC(=O)CC[C@@]43C)[C@@H]1CC[C@@H]2C(=O)O | -1.19% (inactive)
3 | COP(=S)(OC)Oc1ccc(S(N)(=O)=O)cc1 | -0.792% (inactive)
4 | ClCCCN1CCN(c2cccc(Cl)c2)CC1 | 0.516% (inactive)
5 | CC1=C(C(=O)O)N2C(=O)[C@@H](N)[C@H]2SC1 | 1.17% [at 29.1 µM] (inactive)
6 | CC1(C(=O)Nc2ccc(O)c(Cl)c2Cl)CCCCC1 | 1.5% (inactive)
7 | CCC#N | -1.12% [at 81.1 µM] (inactive)
8 | CCC(=O)C(CCN(C)C)(c1ccccc1)c1ccccc1 | -2.23% (inactive)
9 | CC(C=O)Cc1ccc2c(c1)OCO2 (stereo not given) | -0.829% (inactive)
10 | CN1CCC(N(Cc2ccccc2)c2ccccc2)CC1 | -0.117% (inactive)
11 | Clc1ccccc1N1CCNCC1 | 2.1% (inactive)
12 | CC(C(O)c1ccccc1)N(C)C/C=C/c1ccccc1 (stereo not given) | -0.175% (inactive)
13 | CN1C[C@@H](NS(=O)(=O)N(C)C)C[C@@H]2c3cccc4c3c(cn4C)C[C@H]21 | -0.641% (inactive)
14 | CC1CCC(=O)O1 (stereo not given) | -1.37% (inactive)
15 | Cc1coc2c1CCC(C)C2 (stereo not given) | 0.401% [at 81.1 µM] (inactive)
16 | COc1cccc(C(=O)NN(C(=O)c2cc(C)cc(C)c2)C(C)(C)C)c1C | 1.71% (inactive)
17 | O=S(=O)(O)C(F)(F)C(F)(F)C(F)(F)C(F)(F)C(F)(F)C(F)(F)F | -0.248% (inactive)
18 | CCN(CC)CCOC(=O)C(C)(c1ccccc1)c1ccccc1 | -0.9% (inactive)

Row | SMILES | activation
19 | CCOC(=O)C(c1c(O)c2ccccc2oc1=O)c1c(O)c2ccccc2oc1=O | 3.1% (inactive)
20 | CC1COC2(c3ccccc3Cl)c3cc(Cl)ccc3NC(=O)CN12 (stereo not given) | -0.6% (inactive)
21 | CCOC(=O)C1(c2ccccc2)CCN(CCc2ccc(N)cc2)CC1 | -0.525% (inactive)
22 | CC(C(=O)c1ccccc1)N(C)C (stereo not given) | 0.075% (inactive)
23 | CC(C)(C)NCC(O)c1cc(Cl)c(N)c(Cl)c1 (stereo not given) | 0.204% (inactive)
24 | COc1cccc2c1cc([N+](=O)[O-])c1c(C(=O)O)cc3c(c12)OCO3 | -0.271% (inactive)
25 | Fc1ccc(C2(Cn3cncn3)OC2c2ccccc2Cl)cc1 (stereo not given) | -0.138% (inactive)
26 | O=[N+]([O-])c1cc(Cl)c(Cl)c(Cl)c1 | -0.124% (inactive)
27 | COCC(=O)N(c1c(C)cccc1C)N1CCOC1=O | 0% (inactive)
28 | O=C(CCN1CC1)OCC(CO)(COC(=O)CCN1CC1)COC(=O)CCN1CC1 | -0.135% (inactive)
29 | COC(=O)COc1ccc(Cl)cc1Cl | 1.34% (inactive)
30 | Fc1cc(Br)ccc1CBr | -0.759% (inactive)
31 | CCNc1nc(NC(C)C)nc(OC)n1 | -1.53% (inactive)
32 | Nc1c(Br)cc([N+](=O)[O-])cc1[N+](=O)[O-] | -1.73% [at 81.1 µM] (inactive)
33 | CCCCC(=O)Cl | -1.65% [at 81.1 µM] (inactive)
34 | O=C(NCO)NCO | -1.18% [at 81.1 µM] (inactive)
35 | O=C1CN2CCOC2(c2ccccc2Cl)c2cc(Cl)ccc2N1 (stereo not given) | -0.446% (inactive)

From PubChem BioAssay (Tox21)
